# Data: PubChem BioAssay AID504434 (National Center for Advancing Translational Sciences (NCATS), 2011)
# Inconclusive results are not listed. The source made the active and inactive calls. Calls follow the shape of the dose curve; as a rule, active = well fitted curve in the direction sought with a large enough effect; inconclusive = small, poorly fitted or top-dose-only effect, or effect the other way, or another doubt; inactive = no such curve, though single readings can be large or run the other way.
# Test: Secondary Assay for lipid storage modulators: AML12 cell LDSA assay for probe SAR
# Details: AML12 lipid droplet accumulation, BODIPY 493/503 imaging, oleate
# Description: NIH Molecular Libraries Probe Production Centers Network [MLPCN] NIH Chemical Genomics Center [NCGC] MLPCN Grant: 1 R03 MH085686-01 Assay Submitter (PI): Beller, Mathias; Max-Planck-Institut fur Biophysikalische Chemie NCGC Assay Overview: Storing lipids as a reservoir for energy or the anabolism of elementary metabolites is a common feature of probably all cells and is conserved from bacteria to humans. The universal cellular lipid storage organelle is the so-called lipid storage droplet (LD). Although ubiquitous, LDs share a simple structure composed of a hydrophobic core that harbors the storage lipids, which is shielded by a droplet-specific phospholipid monolayer to which proteins are attached. The current model of LD biogenesis involves an incorporation of the lipid core into the membrane leaflets of the endoplasmic reticulum (ER) followed by a subsequent budding-like maturation of a LD, which ultimately pinches off. […]
# NCGC Assay Protocol Summary: The assay was performed with AML12 cells, using an oleic acid feeding protocol similar to the S3 assay. […] Fluorescence was detected by excitation of the fluorophores with a 488-nm laser on an Acumen Explorer (TTP Lab Tech). […] Cells were detected using channel 3 (575-640 nm) with 5-um width and 100-um depth filters. The ratio of the number of objects in PMT channel 2 over the number of objects in PMT channel 3 was also calculated. […]
structure (smiles),measurement,value
CCC/C=C/C/C=C/C=C/C=N/NN=O,Potency,0.499 µM (active)
